Hits are enriched below; roughly 2.3% of the tested compounds scored in any of these assays.
Bim-Mcl-1: inhibitors of Bim peptide binding to Mcl-1, primary screen, biochemical, bead-based flow cytometry, multiplex. Induced myeloid leukemia cell differentiation protein Mcl-1 (Homo sapiens), Q07820. Bim peptide-Mcl-1 binding. inhibition, % at 10 µM. 190,000 compounds, 0.1% hits; in the data active means inhibition above about 40%;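 further: 0% = no compound tracer wells and 100% = peptide blocker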
Target sequence (Q07820 whole entry, looked up): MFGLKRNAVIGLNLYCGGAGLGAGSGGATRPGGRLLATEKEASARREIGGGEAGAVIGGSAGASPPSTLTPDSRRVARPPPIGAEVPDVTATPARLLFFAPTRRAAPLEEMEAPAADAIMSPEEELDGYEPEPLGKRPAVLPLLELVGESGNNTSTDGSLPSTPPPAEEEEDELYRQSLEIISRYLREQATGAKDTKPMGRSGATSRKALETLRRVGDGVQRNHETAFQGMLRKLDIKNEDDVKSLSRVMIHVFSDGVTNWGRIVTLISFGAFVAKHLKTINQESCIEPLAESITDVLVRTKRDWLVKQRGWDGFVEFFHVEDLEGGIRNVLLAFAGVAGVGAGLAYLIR
Mcl1-Noxa inh: Mcl-1/Noxa binding inhibitors, primary screen, biochemical, TR-FRET, 1536-well | Induced myeloid leukemia cell differentiation protein Mcl-1 (Homo sapiens), Q07820 | TR-FRET Mcl-1/Noxa peptide binding, 2 h | inhibition, % at 21.7 µM | 220,000 compounds, 1.5% hits | AID 1022, 2008;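 active means compounds that cut the protein-peptide binding signal by more than 50% relative to plate controls in a single-dose test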;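 further: His-tagged Mcl-1 with rhodamine Noxa BH3 peptide and terbium anti-His antibody; 0% = Mcl-1 plus Noxa peptide wells and 100% = peptide-only wells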
BCLXL inh: inhibitors of human Bcl-xL, primary screen, biochemical, fluorescence polarization, HTS. AID 2129, 2009. Bcl-2-like protein 1 (Homo sapiens), Q07817. inhibition, % at 10.9 µM. 320,000 compounds, 0.7% hits. GST-Bcl-xL / FITC-Bim BH3 peptide fluorescence polarization;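 active means inhibition above the mean of all tested compounds plus 3 SD, cutoff set per campaign, cut at about 30% in these data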;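 further: 0% = DMSO wells and 100% = unlabeled Bim-BH3 peptide competitor; inhibitors lower millipolarization by displacing the labeled peptide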
Target sequence (Q07817 whole entry, looked up): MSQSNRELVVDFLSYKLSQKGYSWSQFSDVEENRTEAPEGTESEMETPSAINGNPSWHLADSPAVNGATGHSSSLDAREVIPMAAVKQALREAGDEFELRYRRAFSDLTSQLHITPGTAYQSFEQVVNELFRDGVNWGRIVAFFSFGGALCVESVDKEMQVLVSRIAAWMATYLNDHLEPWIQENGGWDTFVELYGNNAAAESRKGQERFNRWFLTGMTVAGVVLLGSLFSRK
MCL1 BIM primary: inhibitors of MCL1 binding to BIM-BH3, primary screen, biochemical, fluorescence polarization. Induced myeloid leukemia cell differentiation protein Mcl-1 (Homo sapiens), Q07820. GST-MCL1 / FITC-Bim-BH3 fluorescence polarization. inhibition, % at 10.9 µM. 320,000 compounds, 0.68% hits. AID 2057, 2009;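 active means inhibition above the mean inhibition of all tested compounds plus 3 SD, set per campaign, cut at about 40% in these data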;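 further: 0% = DMSO wells and 100% = unlabeled Bim-BH3 peptide control; higher means more loss of mP so more displacement of Bim peptide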
GLD-1 TGE inh: GLD-1/TGE RNA complex disruptors, primary screen, biochemical, fluorescence polarization | 320,000 compounds, 0.44% hits | purified GLD-1 + fluorescein TGE RNA | inhibition, % at 5.96 µM | AID 2280, 2010;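 active means percent inhibition above a per-plate cutoff, the plate mean of test compounds plus 3 SD, cut at about 30% in these data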;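 further: 0% = DMSO wells with GLD-1 and probe and 100% = wells lacking GLD-1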
Mcl1 Bid PPI: Mcl-1/Bid binding inhibitors, primary screen, biochemical, TR-FRET, 1536-well | TR-FRET Mcl-1/Bid-Dy647 peptide binding | inhibition, % at 21.7 µM | 220,000 compounds, 0.97% hits | AID 1021, 2008;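 active means compounds that cut the binding signal by more than half at the single screening dose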;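 further: His-tagged Mcl-1 with europium anti-His antibody binding Bid BH3 peptide; 0% = Mcl-1 plus peptide wells and 100% = peptide-only wells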
* marks the source's active call; other numbers are inactive results; . = not tested or not shown.

SMILES	Bim-Mcl-1	Mcl1-Noxa inh	BCLXL inh	MCL1 BIM primary	GLD-1 TGE inh	Mcl1 Bid PPI
CCN1C(=O)[C@H]2[C@@H](c3ccc(-c4ccccc4)cc3)N3CCC[C@@]3(C(=O)OC)[C@H]2C1=O	.	.	-8	-11	-4	.
Cc1nc(CSc2nc3[nH]ncc3c(=O)n2-c2ccccc2)cs1	-2	7	3	-9	-4	84*
C#CCOCCOCCOCCNc1nc(N2CCN(C(=O)[C@H](Cc3cc4ccccc4[nH]3)n3cc([C@@H](N)CC(C)C)nn3)CC2)nc(N2CCN(C(=O)[C@H](Cc3cc4ccccc4[nH]3)n3cc([C@@H](N)CC(C)C)nn3)CC2)n1	0	54*	5	-8	-9	75*
CCOc1ccc(S(=O)(=O)c2c[nH]c3ccc(C)cc3c2=O)cc1	.	.	41*	19	19	.
CCOc1ccc(NC(=O)C2CCCN2S(=O)(=O)c2ccc(OCC)cc2)cc1 (stereo unspecified)	.	.	3	12	-12	.
Cc1cccc(OCC(=O)Nc2ccc(N3CCCC3)cc2)c1C	20	62*	4	14	-2	-24
COc1ccccc1CNC(=O)CNC(=O)[C@@H]1Cc2ccccc2CN1	.	.	9	-2	-2	.
Cc1cc(C)cc(N(CC(=O)NC2CCCC2)C(=O)CCC(=O)Nc2nc(C)cs2)c1	.	.	6	8	1	.
COC(=O)c1cc(CN2CCN(c3ccccc3)CC2)ccc1O	.	.	2	5	5	.
O=C(O)c1cccc2c1C(=O)c1ccccc1C2=O	0	8	6	-2	6	-6
O=C1/C(=C/C=C/c2ccccc2)Oc2c1ccc(O)c2CN1CCN(CCO)CC1	.	-23	20	22	8	-23
Cc1c(NC(=O)Oc2ccccc2)sc(=S)n1C	0	14	2	10	-3	3
O=C(CSc1nnc(SCc2cccc3ccccc23)s1)N=Nc1c(O)[nH]c2ccccc12	-12	60*	-5	-10	0	79*
COC(=O)[C@H](Cc1ccccc1)NC(=O)Cn1ccc(NC(=O)OCc2ccccc2)nc1=O	.	.	1	0	4	.
O=C(CSc1nnc(Nc2ccccc2)s1)NCc1ccco1	0	2	4	6	-2	-37
O=C(/C=C/c1ccc(O)cc1)c1ccccc1	.	-7	1	-2	-11	-28
CC1(C)CC(=O)C(N=Nc2ccc(C(F)(F)F)cc2[N+](=O)[O-])=C(O)C1	.	-14	3	-1	-3	-5
CCC(CCC(=O)Nc1nncs1)C(=O)O (stereo unspecified)	9	-5	.	.	.	0
CCC(C)Sc1cccc(-c2nc3cc(C)ccn3c2NCc2ccccc2)c1 (stereo unspecified)	.	.	8	10	11	.
CCn1c(SCC(=O)NC(=O)NCc2ccco2)nc2sc(C)c(C)c2c1=O	-1	55*	11	26	0	-6
CCOc1ccc(-c2nnc(-c3ccccc3)n2-c2ccccc2)cc1	3	-122	-1	2	-1	61*
CC(=O)N1CCN(C(=O)c2ccco2)CC1	.	.	2	-5	0	.
CN(CCO)c1nc(N)c(C#N)c(CC#N)c1C#N	.	22	10	3	3	-16
CC(C)c1nc2sc3c(=O)[nH]c(=S)[nH]c3c2c2c1CCCC2	.	57*	11	7	5	-172
COc1cccc(-c2nc(N3CCN(C)CC3)c3ccccc3n2)c1O	.	68*	5	4	1	-54
SMILES	Bim-Mcl-1	Mcl1-Noxa inh	BCLXL inh	MCL1 BIM primary	GLD-1 TGE inh	Mcl1 Bid PPI
O=C(NCc1cccc(F)c1)c1ccc2nc(N3CCOCC3)sc2c1	.	.	-2	-8	0	.
Nn1c(SCC(=O)NC(=O)NCc2ccco2)nnc1-c1ccc(OC(F)F)cc1	-4	96*	-12	4	-3	18
COc1ccc(CN2CCN(S(=O)(=O)c3ccccc3)CC2)cc1Br	-1	48	6	7	-6	64*
COC(=O)C(Cc1csc2ccc(Cl)cc12)NC(=O)c1ccc(Cl)cc1 (stereo unspecified)	.	45	3	9	2	82*
Brc1cccc(-c2cnco2)c1	-3	12	3	3	9	-12
O=C(C1=C[C@@H](c2ccc(C(F)(F)F)cc2)C[C@@H](OCc2ccc(CO)cc2)O1)N1CCN(Cc2ccccc2)CC1	0	81*	8	8	10	-15
O=C(N/N=C/c1cccc(F)c1)c1c(O)c2ccccc2[nH]c1=O	5	64*	-2	-5	-1	51*
CCOCCCNC(=O)c1ccc(OC2CCN(C(C)=O)CC2)c(OC)c1	.	.	0	5	-1	.
Cc1ccc(N(C(=O)C(F)(F)F)C(C(=O)NC2CCCCC2)c2cccs2)cc1C (stereo unspecified)	1	-9	4	3	-1	66*
Cn1c(-c2ccccc2)c(C(=O)CCl)c2ccccc21	0	70*	.	.	.	-23
COc1cc2[nH]c(=S)nc(NC3CCCCCC3)c2cc1OC	13	7	18	23	-12	-21
O=C1NC2=C(C(=O)CCC2)C(c2ccccc2[N+](=O)[O-])N1 (stereo unspecified)	.	.	51*	51*	24	.
O=C(NC1CCCCCC1)c1ccc(-n2cnnc2)cc1	.	.	1	1	10	.
Cc1ccc2nc3sc(C(=O)Nc4c(C)[nH]c(=O)[nH]c4=O)c(N)c3cc2c1	-1	56*	10	9	-9	-37
CCCCn1c(N)c(S(=O)(=O)c2ccc(C)cc2)c2nc3ccccc3nc21	2	8	7	11	7	3
Cc1cccc(C)c1NC(=O)CNC(=O)c1ccccc1OCc1ccccc1	.	.	2	3	7	.
Cc1c(Cl)cccc1NC(=S)Nc1ccc(S(=O)(=O)Nc2ncccn2)cc1	.	.	.	.	0	.
CCOc1ccc(OCCN(C)Cc2ccccc2)cc1	-5	10	6	10	4	59*
Cc1cc2nc3ccc(=[N+](C)C)cc-3sc2cc1N	.	51*	.	.	.	-76

Assay outcomes from PubChem.
